Results on 33 compounds are retold here after ChEMBL document CHEMBL1961873, “Compounds: GSK PKIS; Assays: Nanosyn kinase panel” (2012).

Usually inhibition stands for the change of the read-out against control, counted positive when it falls.

Molecules are shown by their SMILES.
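Also: values are mean inhibition of MuSK from the GSK PKIS kinase screening panel.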

This assay addresses T1, Muscle, skeletal receptor tyrosine-protein kinase (Homo sapiens) (UniProt O15146).
T1 sequence (whole entry): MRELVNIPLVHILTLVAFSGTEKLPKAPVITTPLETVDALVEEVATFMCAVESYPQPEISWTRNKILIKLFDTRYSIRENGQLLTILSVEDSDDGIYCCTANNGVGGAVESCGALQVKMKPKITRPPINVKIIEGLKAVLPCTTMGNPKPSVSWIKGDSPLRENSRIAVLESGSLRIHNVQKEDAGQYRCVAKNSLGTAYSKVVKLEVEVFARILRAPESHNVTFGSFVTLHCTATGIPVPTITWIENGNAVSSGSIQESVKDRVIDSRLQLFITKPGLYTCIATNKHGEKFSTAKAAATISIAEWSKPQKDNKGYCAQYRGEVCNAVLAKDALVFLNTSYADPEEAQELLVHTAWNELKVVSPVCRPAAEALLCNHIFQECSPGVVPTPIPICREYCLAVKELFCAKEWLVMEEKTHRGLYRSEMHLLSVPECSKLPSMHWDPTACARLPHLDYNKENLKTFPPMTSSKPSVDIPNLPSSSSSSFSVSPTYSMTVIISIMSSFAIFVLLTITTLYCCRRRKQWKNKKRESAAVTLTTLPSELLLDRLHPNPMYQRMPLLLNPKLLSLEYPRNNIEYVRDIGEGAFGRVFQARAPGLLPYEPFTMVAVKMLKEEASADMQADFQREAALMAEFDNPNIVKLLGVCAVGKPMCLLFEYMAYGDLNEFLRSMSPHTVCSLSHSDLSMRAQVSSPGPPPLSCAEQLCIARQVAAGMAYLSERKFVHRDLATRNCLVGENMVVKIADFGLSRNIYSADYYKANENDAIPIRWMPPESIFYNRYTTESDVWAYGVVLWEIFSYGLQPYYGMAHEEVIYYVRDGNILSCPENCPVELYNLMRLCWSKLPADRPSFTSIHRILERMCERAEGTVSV
As to conditions: at 0.1 µM.
Regarding `CCn1cc(-c2ccnc3[nH]ccc23)c(-c2cccc(NC(=O)Nc3ccc(OCc4ccccc4)cc3)c2)n1`, the inhibition was -1.52%.

Take `Cc1cccc(Nc2ncc(-c3ccccc3)o2)c1`: the inhibition was 0.01%.

As to `Nc1nc(-c2ccc(F)cc2)c(-c2ccc3ncccc3n2)s1`, the inhibition was 3.45%. With `FC(F)(F)c1cccc(-c2nn3ncccc3c2-c2ccnc(Nc3ccc4c(c3)OCCO4)n2)c1`, the inhibition is 1.28%.

Consider `CNC(=O)c1cncc(/C=C/c2ccccc2Cl)c1`, for which the inhibition came to 0.71%. For the compound `O=C(O[C@H]1CN[C@H](C#Cc2cc3ncnc(Nc4ccc(Cc5ccccc5)cc4)c3s2)C1)N1CCOCC1`, the inhibition is -0.21%.

Turning to `COc1ccc(-c2nn3ncccc3c2-c2ccnc(Nc3ccc4c(c3)OCCO4)n2)cc1`, the inhibition is -0.81%. `CCNC(=O)O[C@H]1CN[C@H](C#Cc2cc3ncnc(Nc4ccc(OCc5cccc(F)c5)c(Cl)c4)c3s2)C1`: the inhibition amounted to 2.4%. On to `COc1ccc(-c2oc3ncnc(N)c3c2-c2ccc(NC(=O)Nc3cc(C(F)(F)F)ccc3F)cc2)cc1`, for which the inhibition worked out at 96.6%. `CCn1c(-c2nonc2N)nc2cnc(Oc3cccc(NC(=O)c4ccc(N(C)C)cc4)c3)cc21`: the inhibition worked out at 2.84%.

Consider `CCn1c(-c2nonc2N)nc2c(C#CC(C)(C)O)nc(OC[C@H](N)c3ccccc3)cc21`, for which the inhibition came out at 0.54%.

Take `Fc1ccc(-c2nn3ncccc3c2-c2ccnc(Nc3ccc4c(c3)OCCO4)n2)cc1`: the inhibition came to 3.02%. Regarding `COc1cccc(-c2c[nH]c3c(N/N=C/c4ccncc4)ncnc23)c1`, the inhibition was determined as 13.4%.

As for `O=C(Nc1n[nH]c2cc(-c3ccc(F)cc3)ccc12)C1CC1`, the inhibition was determined as 2.93%. Turning to `Clc1ccc(-c2nn3ncccc3c2-c2ccnc(Nc3ccccc3)n2)cc1`, the inhibition stood at 1.49%.

For the compound `c1ccc(COc2ccc(Nc3ncnc4ccc(-c5ccco5)cc34)cc2)cc1`, the inhibition turned out to be 0.09%. As for `N#Cc1c(NC(=O)c2ccc(F)cc2)sc2c1CCCC2`, the inhibition worked out at 1.9%. As for `COc1cc(/C=N/Nc2ncnc3[nH]ncc23)ccc1O`, the inhibition came out at 5.09%. For the compound `Nc1nc(-c2cccc(Cl)c2)c(-c2ccc3ncccc3n2)s1`, the inhibition worked out at 2.01%. `COc1cc2ncn(-c3cc(OCc4ccccc4C(F)(F)F)c(C(=O)N(C)C)s3)c2cc1OC`: the inhibition is -0.19%. Regarding `COC(=O)Nc1nc2ccc(S(=O)(=O)c3ccc(NC(=O)Nc4cc(C(F)(F)F)ccc4F)cc3)cc2[nH]1`, the inhibition is 2.5%.

In the case of `COc1ccc(-c2cc3c(N)ncnc3o2)cc1`, the inhibition is -1.04%. On to `COc1cc(N2CCN(C(C)C)CC2)ccc1Nc1nc(Nc2ccc(F)cc2C(N)=O)c2cc[nH]c2n1`, for which the inhibition turned out to be 1.72%. For the compound `CC1=C(C(=O)Nc2cc(Cl)c3[nH]ncc3c2)C(c2ccc(C(F)(F)F)cc2)CC(=O)N1` (stereo not drawn), the inhibition turned out to be 50.2%. Next, `CC(=O)NCc1cccc(C#Cc2cncnc2Nc2ccc(OCc3cccc(F)c3)c(Cl)c2)c1`: -0.6%. With `CCn1c(-c2nonc2N)nc2c(C#CC(C)(C)O)ncc(OC3CCNCC3)c21`, the inhibition worked out at 3.1%. Next, `NS(=O)(=O)c1ccc(Nc2ncc(-c3ccccc3)o2)cc1`: 3.44%; `CCCN(CCS(C)(=O)=O)Cc1ccc(-c2ccc3ncnc(Nc4ccc(OCc5cccc(F)c5)c(Cl)c4)c3c2)o1`: 3.54%.

As for `CN1CCC(n2cnc(-c3ccc(F)cc3)c2-c2ccnc(Nc3ccccc3)n2)CC1`, the inhibition is 1.28%. Take `COc1ccc(CNC(=O)c2ccc(-c3cc(-c4nnc(C)o4)ccc3C)cc2)cc1`: the inhibition was determined as 3.25%.

In the case of `COc1cc(Nc2nccc(Nc3ccc4c(C)n[nH]c4c3)n2)cc(OC)c1OC`, the inhibition is 21.3%. Consider `CN1CCC(n2cnc(-c3ccc(F)cc3)c2-c2ccnc(N)n2)CC1`, for which the inhibition was 0.53%. With `COc1ccc2c(-c3ccnc(Nc4cccc(OC(F)(F)F)c4)n3)cnn2n1`, the inhibition worked out at 5.85%.
